# PubChem BioAssay (Tox21)
# Records with an inconclusive call do not appear. The source made the active and inactive calls. Calls follow the shape of the dose curve; as a rule, active = well fitted curve in the direction sought with a large enough effect in the repeat runs; inconclusive = weak or mixed curves; inactive = no such curve, though single readings can be large; an effect the other way counts as inactive or inconclusive.
# Assay: A CellTox Green Cytotoxicity Assay to monitor cytotoxicity in HEK293 cells - 16 hour (AID 1224888); also: nearly all actives have a fitted effect of over 35% in size
# Conditions: CellTox Green fluorescence; series mostly up to 76.8 µM; activity change: at the top concentration
# In short: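 Cells (HEK293, 600/well) and dye reagent are dispensed together. After 5 h at 37 C, 23 nL compound is pinned in. Plates stay at 37 C for 40 h with fluorescence read at 0h, 8h, 16h, 24h, 32h and 40h.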
# % is scaled to controls: 0 for no effect and ±100 for the full control effect; potency is read from the fitted curve at half-maximal effect.
Structure (SMILES),activity change,Potency
S=c1nccc[nH]1,-12.6% (inactive),
Cc1cc(C)c(/C=C2\C(=O)Nc3ccccc32)[nH]1,,10.7 µM (active)
CCC(=O)OC(=O)CC,9.42% (inactive),
C=CC(=O)Nc1cc2c(Nc3ccc(F)c(Cl)c3)ncnc2cc1OCCCN1CCOCC1,"8.5% [at 35.3 µM, hits give high values] (inactive)",
O=C1CCc2cc(OCCCCc3nnnn3C3CCCCC3)ccc2N1,"-5.2% [at 35.3 µM, hits give high values] (inactive)",
FC(F)(F)c1cccc(Cl)c1,-13% (inactive),
CCOC(=O)c1ccc(C2CCC(NC[C@H](O)COc3ccc(O)c(NS(C)(=O)=O)c3)CC2)cc1 (some centres undefined),17.8% (inactive),

# Assay: qHTS RealTime-Glo MT Cell Viability Assay in HepG2 cells - 0 hour (AID 1224889); also: nearly all actives have a fitted effect of over 50% in size
# Conditions: RealTime-Glo luminescence; series mostly up to 76.8 µM; activity change, negative = cytotoxicity: at the top concentration
# In short: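 Compound treatment began 5 h after plating HepG2 cells (600/well) with NanoLuc luciferase and prosubstrate. Plates stayed at 37 C for 40 h; luminescence was captured at six time points, 0 h through 40 h.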
Structure (SMILES),"activity change, negative = cytotoxicity",Potency
Cc1ccc(-c2ccccc2)cc1,9.28% (inactive),
CC1=CCC(=C(C)C)CC1,0.0006% (inactive),
S=C([S-])NCCNC(=S)[S-].S=C([S-])NCCNC(=S)[S-].[Mn+2].[Zn+2],-2% [at 35.3 µM] (inactive),
C=Cc1ccccc1C=C,2.62% [at 200 µM] (inactive),
COC(=O)Nc1nc2ccc(C(=O)c3ccccc3)cc2[nH]1,-10.6% [at 35.3 µM] (inactive),
CCc1oc2ccccc2c1C(=O)c1cc(I)c(O)c(I)c1,-0.87% [at 35.3 µM] (inactive),
CC(C)CCCCCOC(=O)CCS,-8.57% (inactive),
NC[C@H]1O[C@H](O[C@H]2[C@H](O[C@@H]3O[C@H](CO)[C@@H](O)[C@H]3O)C(O)[C@H](N)C[C@@H]2N)[C@H](N)[C@@H](O)[C@@H]1O (some centres undefined),1.18% [at 6.97 µM] (inactive),
[Cu+],-6.6% (inactive),
COc1cc2nc(N3CCN(C(=O)c4ccco4)CC3)nc(N)c2cc1OC,8.34% [at 15.8 µM] (inactive),
CC(C(=O)O)c1ccc2c(c1)[nH]c1ccc(Cl)cc12 (centres undefined),-17.2% [at 35.3 µM] (inactive),
Fc1ccc(C(c2ccc(F)cc2)N2CCNCC2)cc1,15.8% [at 35.3 µM] (inactive),
CCCCN(CCCC)CC(O)c1cc(Cl)cc2c1-c1ccc(Cl)cc1/C2=C/c1ccc(Cl)cc1 (centres undefined),4.99% [at 35.3 µM] (inactive),
C#C[C@]1(OC(C)=O)CC[C@H]2[C@@H]3CCC4=C[C@@H](OC(C)=O)CC[C@@H]4[C@H]3CC[C@@]21C,-4.81% [at 35.3 µM] (inactive),
CC1(C)CC(O)CC(C)(C)N1,6.6% (inactive),
O=c1[nH]c(=O)n([C@H]2C[C@H](O)[C@@H](CO)O2)cc1F,-0.214% [at 35.3 µM] (inactive),
Cc1cc(-c2ccc(N=Nc3cc(S(=O)(=O)O)c4ccccc4c3N)c(C)c2)ccc1N=Nc1cc(S(=O)(=O)O)c2ccccc2c1N,15.4% (inactive),
COC(C)=O,7.21% (inactive),

Structure (SMILES),"activity change, negative = cytotoxicity",Potency
OC/C=C/CO,3.58% (inactive),
Nc1ccc(C(=O)O)c(O)c1,6.52% [at 35.3 µM] (inactive),
C/C=C/C=C/COC(=O)C(C)C,3.96% (inactive),
CCCCCCOC(=O)C(C)CC (centres undefined),3.28% (inactive),
CC(C)=CCNc1ncnc2c1ncn2[C@@H]1O[C@H](CO)[C@@H](O)[C@H]1O,7.82% [at 35.3 µM] (inactive),
C#Cc1ccc(-c2ccccc2F)cc1,2.45% [at 35.3 µM] (inactive),
COc1ccc(NC(=O)CC(C)=O)cc1,1.89% (inactive),
CCCCNS(=O)(=O)c1ccc(C)cc1,-12.2% (inactive),
CC1=Nc2ccccc2C1(C)C,4.18% (inactive),
O=C(c1ccc(O)c(O)c1)c1ccc(O)cc1O,-0.854% (inactive),
COc1cccc(OC)c1C(=O)O,1.82% (inactive),
S=c1nccc[nH]1,6% (inactive),
Cc1cc(C)c(/C=C2\C(=O)Nc3ccccc32)[nH]1,-5.78% [at 35.3 µM] (inactive),
CCC(=O)OC(=O)CC,-1.43% (inactive),
C=CC(=O)Nc1cc2c(Nc3ccc(F)c(Cl)c3)ncnc2cc1OCCCN1CCOCC1,,9.52 µM (active)
O=C1CCc2cc(OCCCCc3nnnn3C3CCCCC3)ccc2N1,1% [at 35.3 µM] (inactive),
FC(F)(F)c1cccc(Cl)c1,3.31% (inactive),

# Assay: A CellTox Green Cytotoxicity Assay to monitor cytotoxicity in HepG2 cells - 8 hour (AID 1224890); also: nearly all actives have a fitted effect of over 45% in size
# Conditions: CellTox Green fluorescence; series mostly up to 76.8 µM; cytotoxicity increase: at the top concentration
# In short: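 Cells and non-lytic dye reagent are dispensed together (600 HepG2 cells/well) and incubated 5 h before DMSO compound transfer. Kinetic fluorescence is then recorded in the same wells during 40 h at 37 C.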
Structure (SMILES),Potency,cytotoxicity increase
Cc1ccc(-c2ccccc2)cc1,49 µM (active),
CC1=CCC(=C(C)C)CC1,,-8.6% (inactive)
S=C([S-])NCCNC(=S)[S-].S=C([S-])NCCNC(=S)[S-].[Mn+2].[Zn+2],,-10.4% [at 35.3 µM] (inactive)
C=Cc1ccccc1C=C,,-3.46% [at 200 µM] (inactive)
COC(=O)Nc1nc2ccc(C(=O)c3ccccc3)cc2[nH]1,,1.05% [at 35.3 µM] (inactive)
CCc1oc2ccccc2c1C(=O)c1cc(I)c(O)c(I)c1,,-15% [at 35.3 µM] (inactive)
CC(C)CCCCCOC(=O)CCS,,-15.9% (inactive)
CC(C(=O)O)c1ccc2c(c1)[nH]c1ccc(Cl)cc12 (centres undefined),,-3.79% [at 35.3 µM] (inactive)
Fc1ccc(C(c2ccc(F)cc2)N2CCNCC2)cc1,,5.14% [at 35.3 µM] (inactive)
CCCCN(CCCC)CC(O)c1cc(Cl)cc2c1-c1ccc(Cl)cc1/C2=C/c1ccc(Cl)cc1 (centres undefined),13.4 µM (active),
O=c1[nH]c(=O)n([C@H]2C[C@H](O)[C@@H](CO)O2)cc1F,6.01 µM (active),
Cc1cc(-c2ccc(N=Nc3cc(S(=O)(=O)O)c4ccccc4c3N)c(C)c2)ccc1N=Nc1cc(S(=O)(=O)O)c2ccccc2c1N,,2.52% (inactive)
COC(C)=O,,-0.166% (inactive)
O=C(O)c1cc(O)c2ccccc2c1O,,7.73% (inactive)
OC/C=C/CO,,1.73% (inactive)
CCCCCCOC(=O)C(C)CC (centres undefined),,6.74% (inactive)
C#Cc1ccc(-c2ccccc2F)cc1,,-17.6% [at 35.3 µM] (inactive)
COc1ccc(NC(=O)CC(C)=O)cc1,,3.37% (inactive)
CCCCNS(=O)(=O)c1ccc(C)cc1,,-1.67% (inactive)
O=C(c1ccc(O)c(O)c1)c1ccc(O)cc1O,,14.2% (inactive)
COc1cccc(OC)c1C(=O)O,,-6.83% (inactive)
S=c1nccc[nH]1,,-1.88% (inactive)
CCC(=O)OC(=O)CC,,-1.06% (inactive)
C=CC(=O)Nc1cc2c(Nc3ccc(F)c(Cl)c3)ncnc2cc1OCCCN1CCOCC1,,5.44% [at 35.3 µM] (inactive)
O=C1CCc2cc(OCCCCc3nnnn3C3CCCCC3)ccc2N1,,6.6% [at 35.3 µM] (inactive)
FC(F)(F)c1cccc(Cl)c1,,-6.1% (inactive)
CCOC(=O)c1ccc(C2CCC(NC[C@H](O)COc3ccc(O)c(NS(C)(=O)=O)c3)CC2)cc1 (some centres undefined),,1.84% (inactive)
